Only a selection was taken, and hits are over-represented in it overall.
Cycloheximide cs – counter-screen hit for Shiga toxin inhibitors, cycloheximide; cell reporter, cycloheximide protein synthesis inhibition counterscreen; max response, %; hit rate 12% among 300,000; AID 2314; in the data active = max response mostly above about 13%, no sharp cut-off; inactive = mostly below about 14%; also: read at 38.3 µM for the half of the compounds with a filed dose; 0% is about no effect
RE007 growth inh – less growth of the S. pombe RE007 Vpr strain; AID 651644; hit rate 0.21% among 360,000; S. pombe RE007 Vpr strain, BacTiter-Glo ATP luminescence, 24 h; Potency, µM (top dose mostly 92.2 µM), without a hit: at the highest dose activity change, negative = less growth, usual class: inhibitors; active = well fitted falling curve with a large enough effect; inconclusive = small, poorly fitted or top-dose-only effect; inactive = no such curve, though single readings can be large or run the other way; also: potency is read from the fitted curve at half-maximal effect; % is scaled to controls: 0 for no effect and ±100 for the full control effect; nearly all actives have a fitted effect of over 50% in size
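Fission yeast strain RE007, carrying one chromosomally integrated HIV-1 vpr copy, was seeded at OD 0.01 in PMG+AL medium with 23 nL pinned compound. After 24 h at 30 °C and 99% humidity, viability was read by BacTiter-Glo luminescence.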
Shiga inhibitor – Shiga toxin inhibition | Vero cells, Shiga toxin protein synthesis inhibition reporter | inhibition, % at 38.7 µM | hit rate 9.2% among 290,000 | AID 2315; in the data active = inhibition mostly above about 28%, no sharp cut-off; inactive = mostly below about 43%; also: 0% is about no effect
TbPYK inhibitor – blocks Trypanosoma brucei pyruvate kinase | AID 624173 | Q57TT1 | Potency, µM (doses to about 76.8 µM), for the others: top-dose activity, negative = inhibition, hits mostly inhibitors | hit rate 0.12% among 410,000 | TbPYK enzyme, Kinase-Glo Plus ATP luminescence, 45 min; also: potency is read from the fitted curve at half-maximal effect; % is scaled to controls: 0 for no effect and ±100 for the full control effect; nearly all actives have a fitted effect of over 50% in size
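Screened from lowest to highest concentration, compounds were pinned into TbPYK/substrate mixtures, and ADP (130 uM final) was added. Plates sat at room temperature for 45 min prior to Kinase-Glo Plus detection by luminescence.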
LmPK inhibitor – blocks Leishmania mexicana pyruvate kinase activity | Q27686 | purified LmPK, Kinase-Glo ATP luminescence, 1 h | Potency, µM (doses to about 57.5 µM), for inactives: at the top dose activity change, negative = inhibition, hits mostly inhibitors | hit rate 0.37% among 290,000 | AID 1721; also: potency is read from the fitted curve at half-maximal effect; % is scaled to controls: 0 for no effect and ±100 for the full control effect
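In 50 mM imidazole pH 7.2 with 7 mM MgCl2, LmPK (0.1 nM) turned over PEP (0.5 mM) and ADP (0.1 mM) for 1 h at room temperature. Luciferase read-out of ATP.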
Giardia FBPA inh-1 – inhibitors of Giardia lamblia fructose-1,6-bisphosphate aldolase | purified Giardia FBPA | Potency, µM (series often up to 59.6 µM), for inactives: at the top dose activity, negative = inhibition, actives largely listed as inhibitors | hit rate 0.71% among 290,000 | AID 2451; also: potency is read from the fitted curve at half-maximal effect; % is scaled to controls: 0 for no effect and ±100 for the full control effect; nearly all actives have a fitted effect of over 55% in size
Target sequence (A8B2U2 whole entry, looked up): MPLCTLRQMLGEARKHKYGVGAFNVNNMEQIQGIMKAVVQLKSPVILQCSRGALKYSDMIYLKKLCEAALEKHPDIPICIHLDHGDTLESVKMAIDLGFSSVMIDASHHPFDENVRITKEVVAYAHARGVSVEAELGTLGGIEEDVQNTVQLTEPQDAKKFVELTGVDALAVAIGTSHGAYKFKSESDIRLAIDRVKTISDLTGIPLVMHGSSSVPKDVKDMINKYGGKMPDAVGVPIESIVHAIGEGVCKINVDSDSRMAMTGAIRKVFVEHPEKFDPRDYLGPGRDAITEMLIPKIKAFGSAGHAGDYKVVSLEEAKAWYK
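40 nM FBPA preincubated 10 min at RT with compound (up to 57.5 uM final), then substrate plus GAPDH/TPI/NAD/arsenate coupling and diaphorase/resazurin added. Fluorescence read after 20 min at RT, 525/598 nm.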
Giardia growth – inhibitors of Giardia lamblia growth; Giardia lamblia trophozoite growth inhibition; AID 2785; Potency, µM (doses to about 57.5 µM), for inactives: top-dose activity change, negative = inhibition, most hits filed as inhibitors; hit rate 5% among 1,500; shares compounds with Giardia FBPA inh-1;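 also: potency is read from the fitted curve at half-maximal effect; trophozoites exposed to compound for 48 h at 37 °C; % is scaled to controls: 0 for no effect and ±100 for the full control effect; nearly all actives have a fitted effect of over 70% in size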
Mammalian tox – counter-screen for Giardia aldolase inhibitors: mammalian cell toxicity | shares compounds with Giardia FBPA inh-1 | AID 2786 | hit rate 4% among 1,500 | mammalian cell viability counter-screen, qHTS | Potency, µM (titrated, usually from 57.5 µM), for inactives: top-dose viability change, negative = toxicity, most hits filed as inhibitors;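 also: Chinese hamster ovary cells used as mammalian cytotoxicity surrogate; viability measured as cellular ATP by luminescence; potency is read from the fitted curve at half-maximal effect; compound exposure lasted 48 h before reading; % is scaled to controls: 0 for no effect and ±100 for the full control effect; nearly all actives have a fitted effect of over 60% in size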
Giardia FBPA inh-2 – confirmation of Giardia fructose-bisphosphate aldolase inhibitors. shares compounds with Giardia FBPA inh-1. purified Giardia aldolase enzyme activity, qHTS. Potency, µM (top dose mostly 57.5 µM), for the others: top-dose activity change, negative = inhibition, usual class: inhibitors. hit rate 5% among 1,500. AID 2787; also: potency is read from the fitted curve at half-maximal effect; % is scaled to controls: 0 for no effect and ±100 for the full control effect; nearly all actives have a fitted effect of over 45% in size
Rabbit aldolase – selectivity test for Giardia aldolase inhibitors: rabbit aldolase; Rabbit muscle FBPA enzyme inhibition, selectivity counter-screen; Potency, µM (doses to about 57.5 µM), without a hit: top-dose activity, negative = inhibition, hits mostly inhibitors; shares compounds with Giardia FBPA inh-1; hit rate 4% among 1,500; also: potency is read from the fitted curve at half-maximal effect; % is scaled to controls: 0 for no effect and ±100 for the full control effect; nearly all actives have a fitted effect of over 60% in size
Target sequence (P00883 whole entry, looked up): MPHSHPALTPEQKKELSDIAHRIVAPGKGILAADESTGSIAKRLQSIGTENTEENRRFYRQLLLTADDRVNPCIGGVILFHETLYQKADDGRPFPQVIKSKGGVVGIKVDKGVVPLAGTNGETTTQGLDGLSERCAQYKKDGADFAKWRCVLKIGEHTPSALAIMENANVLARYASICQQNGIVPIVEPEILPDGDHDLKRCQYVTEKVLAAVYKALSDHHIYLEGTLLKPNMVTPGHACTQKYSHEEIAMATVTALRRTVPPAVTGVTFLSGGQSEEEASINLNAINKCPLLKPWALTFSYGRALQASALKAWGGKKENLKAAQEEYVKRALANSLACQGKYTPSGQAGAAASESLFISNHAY
GAPDH coupling – counter-screen for Giardia aldolase inhibitors: GAPDH coupling enzyme. AID 2795. shares compounds with Giardia FBPA inh-1. GAPDH coupling enzyme counterscreen, biochemical, qHTS. hit rate 6% among 1,500. Potency, µM (highest dose often 57.5 µM), for inactives: at the top dose activity change, negative = inhibition, actives largely listed as inhibitors; also: potency is read from the fitted curve at half-maximal effect; % is scaled to controls: 0 for no effect and ±100 for the full control effect; nearly all actives have a fitted effect of over 55% in size
The depositor's hits bear a star; ? = inconclusive; · = no result shown; [ ] = remark or other dose. Unless noted, calls follow the shape of the dose curve; as a rule, active = well fitted curve in the direction sought with a large enough effect; inconclusive = small, poorly fitted or top-dose-only effect, or another doubt; inactive = no such curve, though single readings can be large; an effect the other way counts as inactive or inconclusive.

SMILES	Cycloheximide cs	RE007 growth inh	Shiga inhibitor	TbPYK inhibitor	LmPK inhibitor	Giardia FBPA inh-1	Giardia growth	Mammalian tox	Giardia FBPA inh-2	Rabbit aldolase	GAPDH coupling
CCN1CCN(CCOCCOc2ccccc2)CC1	2.2	9.5%	-3.5	10.6%	-1.5%	25.1µM*	?	0.4%	4.0%	0.2%	14.3%
CCC(=O)NNC(=S)NC(=O)c1ccc(C)cc1	31.1*	-21.5%	51.2*	-5.4%	4.7%	17.7µM*	?	-4.6%	22.8%	-1.5%	13.1%
COc1ccc(CN2CCN(Cc3ccccc3F)CC2)c(OC)c1	-2.9	-5.6%	-20.9	-4.9%	-5.1%	12.6µM*	19.1%	0.0%	-2.6%	6.8%	-13.7%
O=c1[nH]cnc2c1ncn2C1OC(CO)CC1F (stereo unspecified)	·	-0.7%	·	3.5%	·	·	·	·	·	·	·
CC(=O)N[C@@H]1C(O)OC(CO)C(O)C1O (stereo partly specified)	·	·	·	-0.3%	·	-0.5%	·	·	·	·	·
CCS(=O)(=O)c1ccc2oc(Nc3ccc(C(C)(C)C)cc3)nc2c1	-1.5	1.8%	3.5	6.9%	3.4%	-16.8%	·	·	·	·	·
C=CCOCCN(CC)CC	-2.7	0.6%	-11.6	-9.0%	8.8%	2.8%	·	·	·	·	·
Nc1c(/C=C2/C=CC(=O)C(O)=C2)c(=O)nc2sc(CC(=O)N3CCCC3)nn12	6.4	7.1%	-8.9	0.0%	4.1%	7.94µM*	-0.2%	5.5%	-17.6%	?	0.2%
O=C(NNC(=O)c1ccccc1[N+](=O)[O-])c1ccccn1	3.5	-13.8%	9.4	0.3%	-4.6%	15.8µM*	-14.9%[10.4 µM]	-16.0%	-4.5%	-6.2%	-13.8%
S=c1[nH]nc(CCCc2n[nH]c(=S)o2)o1	-1.8	0.6%	-21.3	?	-0.1%	0.5µM*	15.2%[38.3 µM]	-9.6%	?	13.8%	-0.9%
C/C(CCC(=O)OC[C@@H]1O[C@H](C#Cc2ccccc2)C=C[C@@H]1Oc1ccc(C)cc1)=N/OC[C@@H](C)[C@H](OCc1ccccc1)C(C)C	·	·	·	·	·	0.8%[12.9 µM]	·	·	·	·	·
O=C(O)c1cccc(-n2c(-c3cnccn3)n[nH]c2=S)c1	0.6	-1.9%	2.8	-19.1%	3.5%	19.9µM*	9.8%[10.4 µM]	-0.7%	-0.4%	3.3%	7.8%
COc1ccc(CN2CCN(Cc3ccccc3F)CC2)cc1	-0.5	-16.7%	-7.9	8.1%	-4.8%	15.8µM*	16.5%	-3.1%	-1.4%	8.8%	1.1%
CCOC(=O)c1cccc(NC(=O)c2cnccn2)c1	7.1	-0.8%	41.2	?	-1.0%	2.9%	·	·	·	·	·
O=C(NCc1ccc(F)cc1)c1ccc(CSCc2cccc(Cl)c2)o1	·	·	·	-1.2%	·	·	·	·	·	·	·
COc1ccc(CN2CCC(N3CC(C)OC(C)C3)CC2)c(OC)c1 (stereo unspecified)	1.4	-18.9%	-15.8	36.0%	-6.3%	?	11.9%[38.3 µM]	10.4%	2.6%	3.9%	16.0%
CCOc1ccc(C(=O)NCCc2csc(-c3cccnc3)n2)cc1	·	·	·	1.2%	·	·	·	·	·	·	·
CN(C1CCCCC1)S(=O)(=O)c1ccc2c(c1)c(=O)c(C(=O)NCc1ccccc1Cl)cn2C	·	·	·	-12.8%	·	·	·	·	·	·	·
COc1ccc(/C=N\N2CCN(Cc3ccccc3Cl)CC2)cc1	-3.4	?	-4.9	13.8%	-5.5%	15.8µM*	-11.7%[10.4 µM]	-10.8%	-1.1%	5.5%	5.8%

High-throughput results deposited in PubChem BioAssay by National Center for Advancing Translational Sciences (NCATS).
